A number with no mark means an inactive call. Results filed as inconclusive are left out. Activity calls are given as the source filed them. Unless noted, the call rests on the fitted dose curve; in most records, active means well fitted curve in the direction sought with a large enough effect; inconclusive means small, poorly fitted or top-dose-only effect, or another doubt; inactive means no such curve, though single readings can be large; an effect the other way counts as inactive or inconclusive.
Experiments:
[1] = target: Lysosomal acid glucosylceramidase (Homo sapiens) (UniProt P04062); test: Glucocerebrosidase-p2 (AID 348; in the data active means potency below about 10 µM; further: potency means the concentration at half of the fitted maximal effect); conditions: purified GBA, blue fluorogenic substrate, 40 min
Outline: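 Normal human glucocerebrosidase (0.2 nM) with blue fluorogenic substrate (80 uM final) in citrate/phosphate pH 5.9 with 10mM sodium taurocholate, 0.01% tween-20; 40 min RT, NaOH/glycine stop; fluorescence Ex 365/Em 440; AC50 from a titration from 0.6 nM upwards.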

[2] = AP1 Signaling Pathway (AID 357; active means well fitted curve in either direction with a large enough effect, not every such curve was filed as active;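 further: ME-180 reporter cells stimulated with EGF at its EC50 level; on the % scale 0 is the no-effect control and ±100 the full control effect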); conditions: ME-180 AP-1-bla reporter, EGF-induced, beta-lactamase ratio, 5 h; at 7.69 µM (top of the series) unless noted
Outline: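 In this screen, ME-180 cells in Opti-MEM with 0.5% dialyzed FBS received EC50 EGF and compound titrations for 5 h. AP-1 reporter beta-lactamase was detected via CCF4 ratio, giving AC50 for positive and negative modulators.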

[3] = NFAT Signaling Pathway (AID 444; active means well fitted curve in either direction with a large enough effect, not every such curve was filed as active;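 further: carbachol stimulus at about its EC50 of 1 µM final; on the % scale 0 is the no-effect control and ±100 the full control effect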); conditions: Jurkat NFAT-bla M1, carbachol, beta-lactamase ratio, 5 h; at 7.69 µM (top of the series) unless noted
Outline: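 Jurkat cells carrying an NFAT-driven β-lactamase reporter and co-transfected muscarinic M1 receptor were treated with compound plus carbachol (1 uM final, an EC50 level) for 5 h at 37 °C. CCF4 loading followed for 1 h at RT; 460/530 nm ratio gave %activity.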

[4] = Stat Signaling Pathway (AID 446; active means well fitted curve in either direction with a large enough effect, not every such curve was filed as active;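 further: ME-180 cervical cancer cells given 40 pM IL-6 alongside compound; SIE-controlled beta-lactamase reporter measured as 460/530 nm FRET emission ratio; on the % scale 0 is the no-effect control and ±100 the full control effect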); conditions: ME-180 SIE beta-lactamase reporter, IL-6 stimulated, 5 h; at 7.69 µM (top of the series) unless noted
Outline: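 FRET read-out (405 nm excitation, 460/530 nm emission) of a beta-lactamase reporter under a STAT-inducible element in ME-180 cervical carcinoma cells. Cells with compound receive 40 pM IL-6 for 5 h. Values are normalised to AC90 stimulation and AC90 JAK-inhibitor controls.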

[5] = target: Glucocorticoid receptor (Homo sapiens) (UniProt P04150); test: GR-GFP Redistribution (AID 450;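 active means compounds whose dose series gives a full or clear partial fitted curve of increased nuclear translocation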; further: potency means the concentration at half of the fitted maximal effect); conditions: U2OS GR-GFP nuclear translocation, laser cytometry, 2 h
[6] = target: Glucocorticoid receptor (Homo sapiens) (UniProt P04150); test: GR-EFC Redistribution (AID 451; calls by dose curve; further: potency means the concentration at half of the fitted maximal effect); conditions: CHO-K1 GR-EFC translocation, beta-gal luminescence, 2 h
Outline: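 CHO-K1 cells stably expressing nuclear-localized β-gal enzyme acceptor and GR fused C-terminally to the enzyme donor fragment; ligand-driven nuclear translocation restores β-gal by complementation. Compounds titrated up to 46 uM final, 2 h at 37 °C; luminescence read.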

[7] = target: Mitogen-activated protein kinase 10 (Mus musculus) (UniProt Q61831); test: JNK3 AlphaScreen Assay (AID 530; active means well fitted curve in either direction with a large enough effect, not every such curve was filed as active;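 further: kinase came from lysate of stimulated human HepG2 cells; signal reports phosphorylation of biotinylated GST-cJun 1-79 at Ser73 with 10 µM ATP; on the % scale 0 is the no-effect control and ±100 the full control effect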); conditions: JNK3 lysate, c-Jun phosphorylation; series mostly up to 57.1 µM
Outline: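 Biotinylated GST-cJun(1-79) served as substrate for JNK3 in HepG2 lysates stimulated with IL-1beta and TNF-alpha. ATP was 10 uM final, pH 7.6. Ser73 phosphorylation was quantified by AlphaScreen (680 nm excitation).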

[8] = target: Dual specificity protein kinase CLK4 (Homo sapiens) (UniProt Q9HAZ1); test: qHTS Assay for Inhibitors of CDC-like Kinase 4 (Kinase-Glo Assay) (AID 1770); conditions: recombinant Clk4, Kinase-Glo ATP depletion luminescence; series mostly up to 66.7 µM; further: nearly all actives have a fitted effect of over 65% in size; further: potency means the concentration at half of the fitted maximal effect
Outline: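 Luminescent ATP-depletion read-out (Kinase-Glo) after 4.5 h room-temperature reaction of Clk4 (25 nM final) with RS peptide (100 uM) and ATP (1 uM), pH 7.5 Tris buffer with MgCl2 and DTT.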

[9] = target: Dual specificity protein kinase CLK4 (Homo sapiens) (UniProt Q9HAZ1); test: qHTS Assay for Inhibitors of CDC-like Kinase 4 (ADP-Glo Assay) (AID 1771); conditions: recombinant CLK4, ADP-Glo luminescence; series mostly up to 80 µM; further: nearly all actives have a fitted effect of over 70% in size; further: potency means the concentration at half of the fitted maximal effect
Outline: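 25 nM Clk4, 100 uM RS peptide, 1 uM ATP (final); 2 mM MgCl2, 0.5 mM EGTA, 2.5 mM DTT, 0.01% Triton X-100; 1 hr RT. ADP-Glo readout: ATP depletion 45 min, conversion/luciferase 30 min, luminescence.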

[10] = target: Dual specificity protein kinase CLK4 (Homo sapiens) (UniProt Q9HAZ1); test: qHTS Assay for Inhibitors of CDC-like Kinase 4 (ADP-FP Assay) (AID 1795); conditions: Transcreener ADP fluorescence polarization; series mostly up to 50 µM; further: nearly all actives have a fitted effect of over 60% in size; further: potency means the concentration at half of the fitted maximal effect
Outline: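 Kinase activity was measured as ADP production using Transcreener orange tracer (4 nM) and ADP antibody (1 ug/mL) fluorescence polarization, with ADP calculated from a calibration curve. The 1 h reaction contained 6.25 nM Clk4, 1 uM ATP and 100 uM RS peptide at pH 7.5 with Mg2+.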

[11] = target: Ubiquitin carboxyl-terminal hydrolase 1 (Homo sapiens) (UniProt O94782); test: Inhibitors of USP1/UAF1: Pilot qHTS (AID 504865); conditions: purified USP1/UAF1, Ub-rhodamine cleavage fluorescence; series mostly up to 54.9 µM;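 further: rhodamine fluorescence freed from ubiquitin-rhodamine substrate followed over time; top concentration of the series differs between compounds; on the % scale 0 is the no-effect control and ±100 the full control effect; nearly all actives have a fitted effect of over 35% in size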
Outline: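 Deubiquitinase activity followed as kinetic rhodamine fluorescence release from 150 nM Ub-Rho. 1 nM USP1/UAF1 with compound, after 15 min room-temperature preincubation, in HEPES pH 7.8 buffer containing TCEP, EDTA, BSA and Tween-20.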

[12] = Primary qHTS for small molecule stabilizers of the endoplasmic reticulum resident proteome: Secreted ER Calcium Modulated Protein (SERCaMP) assay (AID 1508630); conditions: SH-SY5Y GLuc-SERCaMP (Gaussia luciferase released on ER calcium loss) secretion, thapsigargin, luminescence; series mostly up to 38.4 µM; further: on the % scale 0 is the no-effect control and ±100 the full control effect
Outline: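 The SH-SY5Y reporter protocol was run at 3 concentrations up to 38.3 uM (primary) or 11 concentrations (follow-up): 16 h compound, 100 nM thapsigargin for 4 h, then extracellular luciferase luminescence.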

[13] = target: 3',5'-cyclic-AMP phosphodiesterase 4B (Homo sapiens) (UniProt Q07343); test: qHTS Assay for Inhibitors of PDE-IV (AID 607; active means well fitted activation curve with a large enough effect in the main read-out, with a control signal flat, not every such curve was filed as active; further: % of control where 0% means no effect); conditions: HEK293 ACTOne CNG channel cells, membrane potential fluorescence; series mostly up to 22.9 µM
Outline: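 Cell-based read-out of cAMP via a modified cyclic nucleotide-gated channel and membrane potential dye (535/590 nm) in HEK293 cells expressing PDE4 endogenously. Compounds tested up to 22.9 uM final; 100 uM RO 20-1724 reference.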

[14] = target: Cytochrome P450 3A4 (Homo sapiens) (UniProt P08684); test: qHTS Assay for Activators of Cytochrome P450 3A4 (AID 885); conditions: recombinant CYP3A4, Luciferin-PPXE luminescence, 60 min; series mostly up to 57.1 µM; further: nearly all actives have a fitted effect of over 65% in size
Outline: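 Luminescent readout of luciferin formed from 25 uM Luciferin-PPXE (KM level) by 20 nM CYP3A4 in 200 mM KPO4, with 60 min NADPH-driven reaction at room temperature after 10 min compound exposure. Ketoconazole (57 uM) defined 100% inhibition.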

[15] = target: Cytochrome P450 1A2 (Homo sapiens) (UniProt P05177); test: p450-cyp1a2 (AID 410; calls by dose curve; further: potency means the concentration at half of the fitted maximal effect); conditions: recombinant CYP1A2, luciferin-ME demethylation, luminescence; series mostly up to 57 µM
Outline: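 20nM CYP1A2, 100uM Luciferin-ME (=Km), 100mM KPO4; cpd 10 min RT; +NADPH regen, 60 min RT; stop/detect 20 min; luminescence. Normalized to furafylline 57 uM = full inhibition.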

[16] = target: Cytochrome P450 3A4 (Homo sapiens) (UniProt P08684); test: qHTS Assay for Inhibitors and Substrates of Cytochrome P450 3A4 (AID 884); conditions: recombinant CYP3A4, Luciferin-PPXE luminescence; series mostly up to 57.1 µM; further: potency means the concentration at half of the fitted maximal effect; nearly all actives have a fitted effect of over 50% in size
Outline: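 Luminescent readout of luciferin produced by CYP3A4 (20 nM) dealkylation of Luciferin-PPXE, 25 uM (its KM). NADPH-driven reaction ran 60 min at RT after 10 min compound preincubation; data scaled to 57 uM ketoconazole as 100% inhibition.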

[17] = target: Cytochrome P450 2C19 (Homo sapiens) (UniProt P33261); test: qHTS Assay for Inhibitors and Substrates of Cytochrome P450 2C19 (AID 899); conditions: recombinant CYP2C19, luciferin-H EGE luminescence; series mostly up to 57.1 µM; further: potency means the concentration at half of the fitted maximal effect; nearly all actives have a fitted effect of over 60% in size
Outline: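 In 50mM KPO4, the reaction held 5nM enzyme and KM-level (10uM) Luciferin-H EGE; it ran 60 min at 37C after NADPH regeneration and a 10 min compound preincubation. Luminescence values were scaled to 57uM ketoconazole as complete inhibition.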

[18] = qHTS Assay for Identification of Small Molecule Agonists for Hypoxia Response Element Signaling Pathway (AID 914; active means well fitted activation curve with a large enough effect in the signal ratio, with a control signal flat, not every such curve was filed as active; the % refers to the signal ratio; further: potency means the concentration at half of the fitted maximal effect); conditions: ME-180 (cervical carcinoma) HRE-bla reporter, beta-lactamase ratio, CoCl2, 17 h; activation: stronger effect = higher value
Outline: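 In Opti-MEM containing 0.5% dialyzed FBS and 10 mM HEPES, ME-180 HRE-bla cells received a compound titration and EC50 CoCl2. They were incubated 17 hours, then CCF4-loaded 2.5 hours at room temperature before ratio reading.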

Glucocorticoid receptor (Homo sapiens), sequence (P04150 whole entry, looked up, the tested form may be a part): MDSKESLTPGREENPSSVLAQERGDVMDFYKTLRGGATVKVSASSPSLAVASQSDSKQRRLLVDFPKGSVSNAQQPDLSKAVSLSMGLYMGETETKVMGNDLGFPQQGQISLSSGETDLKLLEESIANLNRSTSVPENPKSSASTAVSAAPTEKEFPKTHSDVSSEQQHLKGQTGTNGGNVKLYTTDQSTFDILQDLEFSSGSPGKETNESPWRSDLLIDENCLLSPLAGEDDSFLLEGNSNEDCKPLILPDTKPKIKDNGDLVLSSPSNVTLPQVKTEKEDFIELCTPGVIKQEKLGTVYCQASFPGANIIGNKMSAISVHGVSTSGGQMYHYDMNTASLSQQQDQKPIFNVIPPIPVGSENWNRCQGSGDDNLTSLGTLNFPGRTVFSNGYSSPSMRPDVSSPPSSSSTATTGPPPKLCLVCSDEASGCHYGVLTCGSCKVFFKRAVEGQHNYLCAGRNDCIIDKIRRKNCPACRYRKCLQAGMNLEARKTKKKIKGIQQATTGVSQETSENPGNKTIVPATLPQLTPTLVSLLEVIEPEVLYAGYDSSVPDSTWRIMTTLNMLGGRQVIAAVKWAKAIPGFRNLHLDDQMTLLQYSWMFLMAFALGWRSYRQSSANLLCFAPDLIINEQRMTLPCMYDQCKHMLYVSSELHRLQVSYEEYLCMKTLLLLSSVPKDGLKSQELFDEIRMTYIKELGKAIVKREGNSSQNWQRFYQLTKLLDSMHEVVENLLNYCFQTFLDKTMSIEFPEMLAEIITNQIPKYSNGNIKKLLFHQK
Ubiquitin carboxyl-terminal hydrolase 1 (Homo sapiens), sequence (O94782 whole entry, looked up): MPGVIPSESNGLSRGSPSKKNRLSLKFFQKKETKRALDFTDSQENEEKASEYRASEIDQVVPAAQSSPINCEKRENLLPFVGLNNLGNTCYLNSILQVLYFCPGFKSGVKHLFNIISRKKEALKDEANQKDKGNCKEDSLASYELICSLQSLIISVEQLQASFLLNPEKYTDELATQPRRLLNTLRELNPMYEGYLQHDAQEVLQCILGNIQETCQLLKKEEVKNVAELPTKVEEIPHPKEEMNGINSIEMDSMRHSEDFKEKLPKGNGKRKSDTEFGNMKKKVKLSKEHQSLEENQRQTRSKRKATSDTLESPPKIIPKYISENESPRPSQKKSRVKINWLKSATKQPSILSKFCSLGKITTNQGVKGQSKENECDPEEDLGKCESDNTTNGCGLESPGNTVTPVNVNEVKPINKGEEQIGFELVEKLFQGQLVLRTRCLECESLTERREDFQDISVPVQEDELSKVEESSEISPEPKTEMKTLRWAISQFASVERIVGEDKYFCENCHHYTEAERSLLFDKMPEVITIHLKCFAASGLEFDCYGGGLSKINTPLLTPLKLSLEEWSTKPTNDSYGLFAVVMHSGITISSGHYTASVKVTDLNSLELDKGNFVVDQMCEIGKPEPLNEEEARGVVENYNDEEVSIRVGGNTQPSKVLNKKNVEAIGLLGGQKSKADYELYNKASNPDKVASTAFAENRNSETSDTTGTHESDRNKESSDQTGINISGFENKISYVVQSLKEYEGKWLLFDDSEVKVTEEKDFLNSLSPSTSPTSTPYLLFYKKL
3',5'-cyclic-AMP phosphodiesterase 4B (Homo sapiens), sequence (Q07343 whole entry, looked up): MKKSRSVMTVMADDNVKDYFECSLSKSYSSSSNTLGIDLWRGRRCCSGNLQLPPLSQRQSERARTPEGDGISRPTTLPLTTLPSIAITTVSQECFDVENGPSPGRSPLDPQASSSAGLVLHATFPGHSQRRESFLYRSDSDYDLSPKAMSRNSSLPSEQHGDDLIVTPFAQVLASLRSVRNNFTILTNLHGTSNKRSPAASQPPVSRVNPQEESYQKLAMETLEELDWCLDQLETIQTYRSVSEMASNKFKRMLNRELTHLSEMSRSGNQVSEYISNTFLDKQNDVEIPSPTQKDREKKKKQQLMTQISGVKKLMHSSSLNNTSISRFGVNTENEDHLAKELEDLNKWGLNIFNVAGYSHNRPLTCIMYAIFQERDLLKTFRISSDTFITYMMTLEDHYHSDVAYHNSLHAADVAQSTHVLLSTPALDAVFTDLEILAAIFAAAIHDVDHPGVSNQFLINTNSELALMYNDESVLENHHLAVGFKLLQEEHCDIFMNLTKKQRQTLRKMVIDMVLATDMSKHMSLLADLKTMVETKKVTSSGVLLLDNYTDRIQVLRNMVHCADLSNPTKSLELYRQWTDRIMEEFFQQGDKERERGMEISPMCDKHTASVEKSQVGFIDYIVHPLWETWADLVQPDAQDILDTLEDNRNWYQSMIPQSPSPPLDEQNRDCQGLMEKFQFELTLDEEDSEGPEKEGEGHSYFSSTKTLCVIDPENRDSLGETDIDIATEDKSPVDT
Dual specificity protein kinase CLK4 (Homo sapiens), sequence (Q9HAZ1 whole entry, looked up): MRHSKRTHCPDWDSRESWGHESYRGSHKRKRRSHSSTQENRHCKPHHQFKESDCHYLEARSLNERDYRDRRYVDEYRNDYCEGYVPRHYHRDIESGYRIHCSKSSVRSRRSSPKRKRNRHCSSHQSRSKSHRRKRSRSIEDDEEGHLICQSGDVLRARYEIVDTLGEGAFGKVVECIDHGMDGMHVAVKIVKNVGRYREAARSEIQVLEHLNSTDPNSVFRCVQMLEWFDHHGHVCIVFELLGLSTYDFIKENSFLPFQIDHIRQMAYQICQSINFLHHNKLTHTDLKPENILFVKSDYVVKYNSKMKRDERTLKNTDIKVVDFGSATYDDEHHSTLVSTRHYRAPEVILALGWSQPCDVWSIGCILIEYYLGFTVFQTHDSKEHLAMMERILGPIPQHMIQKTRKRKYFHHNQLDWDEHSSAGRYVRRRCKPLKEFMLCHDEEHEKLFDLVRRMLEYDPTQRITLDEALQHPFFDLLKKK
Cytochrome P450 3A4 (Homo sapiens), sequence (P08684 whole entry, looked up): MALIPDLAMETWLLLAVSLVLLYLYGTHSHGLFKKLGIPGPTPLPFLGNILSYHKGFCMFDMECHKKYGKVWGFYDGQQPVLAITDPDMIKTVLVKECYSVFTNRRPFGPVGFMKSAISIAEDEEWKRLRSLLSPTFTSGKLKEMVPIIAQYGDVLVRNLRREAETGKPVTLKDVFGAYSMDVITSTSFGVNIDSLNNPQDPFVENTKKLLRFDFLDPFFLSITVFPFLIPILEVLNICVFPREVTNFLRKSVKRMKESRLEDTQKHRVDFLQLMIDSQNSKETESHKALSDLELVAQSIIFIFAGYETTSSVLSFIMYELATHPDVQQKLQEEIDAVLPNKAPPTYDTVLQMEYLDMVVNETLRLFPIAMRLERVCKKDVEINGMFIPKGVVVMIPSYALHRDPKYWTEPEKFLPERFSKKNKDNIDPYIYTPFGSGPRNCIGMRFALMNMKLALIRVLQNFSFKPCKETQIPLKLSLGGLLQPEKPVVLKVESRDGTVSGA
Lysosomal acid glucosylceramidase (Homo sapiens), sequence (P04062 whole entry, looked up): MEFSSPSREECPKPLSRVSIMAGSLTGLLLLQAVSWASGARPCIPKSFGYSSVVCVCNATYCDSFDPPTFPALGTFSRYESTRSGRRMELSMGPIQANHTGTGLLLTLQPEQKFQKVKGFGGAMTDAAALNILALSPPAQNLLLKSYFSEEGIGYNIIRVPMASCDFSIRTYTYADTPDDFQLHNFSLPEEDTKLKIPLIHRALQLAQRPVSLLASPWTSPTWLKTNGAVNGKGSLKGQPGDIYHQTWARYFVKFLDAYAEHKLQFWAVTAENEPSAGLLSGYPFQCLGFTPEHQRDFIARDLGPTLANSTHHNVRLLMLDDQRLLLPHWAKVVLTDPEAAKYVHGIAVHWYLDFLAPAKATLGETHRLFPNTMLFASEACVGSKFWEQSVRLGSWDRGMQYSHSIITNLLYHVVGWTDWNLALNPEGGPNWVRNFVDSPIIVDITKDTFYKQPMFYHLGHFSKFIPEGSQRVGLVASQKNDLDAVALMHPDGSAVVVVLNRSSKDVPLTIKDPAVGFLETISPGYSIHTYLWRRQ
Cytochrome P450 1A2 (Homo sapiens), sequence (P05177 whole entry, looked up): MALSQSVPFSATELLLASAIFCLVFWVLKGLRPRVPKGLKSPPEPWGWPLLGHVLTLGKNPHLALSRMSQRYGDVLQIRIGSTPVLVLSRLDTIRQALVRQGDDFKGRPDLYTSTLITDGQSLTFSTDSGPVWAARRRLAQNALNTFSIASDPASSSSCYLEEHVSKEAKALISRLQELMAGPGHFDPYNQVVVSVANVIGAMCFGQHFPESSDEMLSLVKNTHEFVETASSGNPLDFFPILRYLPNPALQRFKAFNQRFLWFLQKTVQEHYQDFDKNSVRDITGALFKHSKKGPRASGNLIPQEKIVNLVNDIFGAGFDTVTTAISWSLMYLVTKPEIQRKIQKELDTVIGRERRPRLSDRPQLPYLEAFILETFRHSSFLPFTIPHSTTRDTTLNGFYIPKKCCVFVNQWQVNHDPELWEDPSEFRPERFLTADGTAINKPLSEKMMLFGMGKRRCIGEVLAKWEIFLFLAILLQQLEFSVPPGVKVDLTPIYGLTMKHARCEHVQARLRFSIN
Cytochrome P450 2C19 (Homo sapiens), sequence (P33261 whole entry, looked up): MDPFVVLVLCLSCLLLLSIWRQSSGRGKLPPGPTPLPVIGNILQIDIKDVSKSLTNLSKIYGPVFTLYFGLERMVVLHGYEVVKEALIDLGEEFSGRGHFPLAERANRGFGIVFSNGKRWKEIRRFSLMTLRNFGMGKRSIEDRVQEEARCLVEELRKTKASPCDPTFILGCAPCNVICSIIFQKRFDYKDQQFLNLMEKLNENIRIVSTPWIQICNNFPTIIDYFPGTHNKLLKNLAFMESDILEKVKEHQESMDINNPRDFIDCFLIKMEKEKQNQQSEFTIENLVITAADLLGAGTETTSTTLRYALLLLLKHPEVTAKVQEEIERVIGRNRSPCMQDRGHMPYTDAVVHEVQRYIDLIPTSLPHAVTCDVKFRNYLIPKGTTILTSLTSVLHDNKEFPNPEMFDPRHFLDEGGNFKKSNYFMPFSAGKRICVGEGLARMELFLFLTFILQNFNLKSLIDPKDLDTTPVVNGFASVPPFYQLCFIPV

## COc1ccccc1CNc1ccnc(-c2ccccc2CN(C)C)n1
[1]
  Potency: > 11.4 µM
[2]
  activity change, negative = inhibition: -7.71%
[3]
  activity change, negative = inhibition: -25.2%
[4]
  activity, negative = inhibition: 3.25%
[5]
  Potency: > 46 µM
[6]
  Potency: > 46 µM
[7]
  Potency: inactive
[8]
  Potency: inactive
[9]
  Potency: inactive
[10]
  Potency: inactive
[11]
  Potency: inactive
[12]
  outcome: inactive

## N#CCCn1c(=O)c(-c2cc(F)cc(F)c2)nc2cnc(Nc3ccccc3)nc21
[1]
  Potency: > 11.4 µM
[2]
  activity change, negative = inhibition: 9.43%
[4]
  activity, negative = inhibition: -15.8%
[5]
  Potency: > 9.22 µM
[6]
  Potency: > 46 µM
[7]
  Potency: inactive
[13]
  Potency: inactive
[8]
  Potency: inactive
[9]
  Potency: inactive
[10]
  Potency: inactive
[11]
  Potency: inactive
[12]
  outcome: inactive

## CN(C)c1ncnc2ccc(-c3cccc(C#N)c3)cc12
[1]
  Potency: > 11.4 µM
[2]
  activity change, negative = inhibition: -26.8%
[4]
  activity, negative = inhibition: 21.1%
[5]
  Potency: > 46 µM
[6]
  Potency: > 46 µM
[7]
  Potency: inactive
[13]
  Potency: inactive
[14]
  Potency: inactive
[8]
  Potency: 14.1 µM (active)
[9]
  Potency: 15.8 µM (active)
[10]
  Potency: inactive
[11]
  Potency: inactive
[12]
  outcome: inactive

## COc1ccc(Oc2ncc3nc(-c4ccc(F)cc4)c(=O)n(C4CC4)c3n2)cc1
[1]
  Potency: > 11.4 µM
[2]
  activity change, negative = inhibition: 0.828%
[4]
  activity, negative = inhibition: 14.5%
[5]
  Potency: > 9.22 µM
[6]
  Potency: > 46 µM
[7]
  Potency: inactive
[13]
  Potency: inactive
[8]
  Potency: inactive
[9]
  Potency: inactive
[10]
  Potency: inactive
[11]
  Potency: inactive
[12]
  outcome: inactive

## c1ccc(CNc2ncnc3ccc(-c4ccc5c(c4)OCO5)cc23)cc1
[1]
  Potency: > 11.4 µM
[15]
  Potency: 0.2 µM (active)
[3]
  activity change, negative = inhibition: -4.08%
[4]
  activity, negative = inhibition: -5.81%
[5]
  Potency: > 46 µM
[6]
  Potency: > 46 µM
[7]
  Potency: inactive
[16]
  Potency: 2 µM (active)
[14]
  Potency: inactive
[17]
  Potency: 3.16 µM (active)
[8]
  Potency: 0.158 µM (active)
[9]
  Potency: 0.178 µM (active)
[10]
  Potency: 0.0355 µM (active)
[11]
  Potency: inactive
[12]
  outcome: inactive

## Cn1cc(-c2nc3cnc(Oc4cccc(Cl)c4)nc3n(C3CC3)c2=O)c2ccccc21
[1]
  Potency: > 11.4 µM
[15]
  Potency: 12.6 µM (active)
[3]
  activity change, negative = inhibition: 6.59%
[4]
  activity, negative = inhibition: 9.54%
[5]
  Potency: > 9.22 µM
[6]
  Potency: > 46 µM
[7]
  Potency: inactive
[8]
  Potency: inactive
[9]
  Potency: inactive
[10]
  Potency: inactive
[12]
  outcome: inactive

## CCNc1ncc2nc(-c3ccc(F)cc3)c(=O)n(CCc3ccccc3)c2n1
[1]
  Potency: > 11.4 µM
[2]
  activity change, negative = inhibition: 12.6%
[3]
  activity change, negative = inhibition: -12.8%
[5]
  Potency: > 9.22 µM
[6]
  Potency: > 46 µM
[7]
  Potency: inactive
[18]
  Potency: 0.398 µM (active)
[8]
  Potency: inactive
[9]
  Potency: inactive
[10]
  Potency: inactive
[11]
  Potency: inactive
[12]
  outcome: inactive
